# High-throughput results (PubChem BioAssay)
# YB-1 expr inh: YB-1 expression inhibition; U2OS, qRT-PCR YB-1 vs CDIP delta delta Cp, 16 h; hits give high values; zero = DMSO, each unit about twofold; delta delta Cp (YB-1 minus CDIP) (test concentration not listed); 30,000 tested, 0.37% active; AID 434959;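 active = delta delta Cp rounded down to an integer at or above 3, about 3 SD of DMSO wells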;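 note: higher means less YB-1 transcript or more CDIP transcript relative to DMSO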
# U2OS ROS induce: inducers of reactive oxygen species in cancer cells; ROS induction (% of piperlongumine), % at 10 µM; U2OS ROS induction, H2DCF-DA fluorescence; 46,000 tested, 2% active; in the data active = ROS induction above about 79%, passing the limit was not always enough;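 note: 0% = DMSO vehicle median and 100% = reference compound median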
# Active calls of the source: *; · = no result shown. Sampled rows, rich in hits. Any-hit rate of the full collection: about 2.3%.
SMILES,YB-1 expr inh,U2OS ROS induce
Cc1cc(N2CCCC2)n2c(nc3ccccc32)c1C#N,·,13.5
CC1CCCCN1S(=O)(=O)c1ccc(F)c(C(=O)Nc2c(F)cc(F)cc2Br)c1 (stereo not drawn),·,-11.1
N#Cc1cc2c(nc1SCCS(=O)(=O)c1nc3ccccc3s1)CCCC2,·,9.9
CCN(C(=O)CSc1nc2nc(C)c(Cc3cc(C)ccc3C)c(C)n2n1)c1cccc(C)c1,·,53.0
COc1ccc(C2C(C(=O)O)c3ccccc3C(=O)N2Cc2ccc(Cl)cc2)cc1 (stereo not drawn),0.257,-3.2
CSc1sc(C(=O)Sc2ccccc2)cc1S(=O)(=O)C(C)C,0.124,79.6*
c1ccc2c(c1)[nH]c1nc(SCCN3CCOCC3)nnc12,·,8.7
COc1ccc([Si](C)(C)[C@@H]2[C@@H](CCO)O[C@]3(C(=O)N(Cc4ccccc4)c4ccc(N5CCOC5=O)cc43)[C@H]2C)cc1,0.252,14.9
COc1ccc(-c2cc(C(F)(F)F)n3nc(C(=O)NCc4ccco4)cc3n2)cc1OC,·,32.8
COc1ccc(CN(C)C[C@H]2OCCCC[C@@H](C)Oc3ccc(NS(=O)(=O)c4ccc(C)cc4)cc3C(=O)N([C@H](C)CO)C[C@@H]2C)cc1,-0.649,29.0
O=C(Cn1nc(Cc2cccnc2)c2ccccc2c1=O)N1CCCC1,·,-15.3
O=C(O)c1ccccc1C(=O)N1CCc2ccccc21,·,-15.3
CCOc1ccc(NC(=O)CCCn2nc(CC)n3c(cc4occc43)c2=O)cc1,·,1.4
O=C(Oc1nsnc1N1CCCCC1)N(c1ccccc1)c1ccccc1,·,7.1
CCOC(=O)C(C)Sc1ncnc2nc[nH]c12 (stereo not drawn),·,-14.3
C[C@H]1CN([C@@H](C)CO)C(=O)c2cccc(NC(=O)c3nc4ccccc4s3)c2O[C@H]1CN(C)Cc1ccc(C(=O)Nc2ccccc2N)cc1,0.188,172.0*
COc1ccc(CN(C)C[C@H]2Oc3ccc(NC(=O)CCN4CCOCC4)cc3CC(=O)N([C@@H](C)CO)C[C@@H]2C)cc1,0.081,14.3
C[C@H]1CN([C@@H](C)CO)C(=O)c2cccc(NS(=O)(=O)c3ccc(Cl)cc3)c2O[C@H]1CN(C)Cc1ccc(Oc2ccccc2)cc1,-0.262,12.1
c1ccc(-c2ccccc2NC2=NCCS2)cc1,·,12.7
C[C@H](CO)N1C[C@H](C)[C@@H](CN(C)Cc2ccc(Oc3ccccc3)cc2)Oc2ccc(NS(=O)(=O)c3cccs3)cc2C1=O,-0.115,93.2*
Cc1cc(C)c(S(=O)(=O)N2CCc3ccccc32)c(C)c1,·,105.1*
Cc1cc(N)n(-c2ncnc3sc4c(c23)CCCC4)n1,·,13.8
COc1ccc(NC(=O)N(C)C[C@@H]2Oc3ccc(NC(=O)NC(C)C)cc3CC(=O)N([C@@H](C)CO)C[C@@H]2C)cc1,0.245,-3.2
COCCOC(=O)N1C(=O)[C@@]2(c3cc(C#Cc4ccc(OC)cc4)ccc31)[C@H](c1ccccc1OCCO)N1[C@H](c3ccccc3)[C@H](c3ccccc3)OC(=O)[C@H]1[C@@H]2C(=O)N1CCc2cc(OC)c(OC)cc2C1,0.0525,111.7*
O=C(c1ccc(Br)cc1)c1cc2c(cc1Br)OCCCO2,-0.48,131.2*
SMILES,YB-1 expr inh,U2OS ROS induce
Cc1ccc(-c2cn3c4ccccc4nc3n2CCN2CCOCC2)cc1,·,36.2
CC(C)C(=O)/C=C1/Sc2ccccc2N1C,·,-5.0
Cc1ccccc1C(=O)NC(=S)Nc1ccc(-c2nc3ccccc3o2)cc1,·,14.8
CC(C)NC(=O)Nc1ccc2c(c1)CC(=O)N([C@H](C)CO)C[C@H](C)[C@H](CN(C)Cc1ccncc1)O2,-0.403,112.9*
C[C@@H]1CCCCO[C@H](CN(C)Cc2ccc(Cl)c(Cl)c2)[C@@H](C)CN([C@H](C)CO)C(=O)c2cc(NC(=O)Cc3ccccc3)ccc2O1,0.257,25.3
S=C1NCN(Cc2ccccc2)CN1CC1CCCO1 (stereo not drawn),·,-12.6
CCN(CC)S(=O)(=O)c1ccc(Cl)c(C(=O)Oc2ccc(C)c(C)c2)c1,9.08*,14.3
O=S(=O)(NCC1CCN(Cc2cccc(OCCO)c2)CC1)c1ccc(Cl)c(Cl)c1,0.405,122.6*
N#CC(C#N)=C(NC12CC3CC(CC(C3)C1)C2)C(F)(F)F,·,-15.9
COc1ccc(-n2cc(-c3ccccc3)c3c(N4CCCCC4)ncnc32)cc1,·,115.7*
C[C@H]1CN([C@@H](C)CO)C(=O)Cc2cc(NC(=O)NC3CCCCC3)ccc2O[C@H]1CN(C)S(=O)(=O)c1ccc(Cl)cc1,-0.0886,129.9*
Oc1ccc(-c2nc3cc4ccccc4cc3nc2-c2ccccc2)cc1,·,46.4
